Measurements taken from PubChem BioAssay.
Several values for one entry are separate records, joined by “and”; a condition that tells them apart may be missing. Identical values can stand only once. For some assays here: Potency and affinity values are given separately. Activity calls are given as the source filed them.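 Rule for the calls, unless noted: active = thallium flux through the channel raised or lowered by more than 3 SD from vehicle-only wells, actives on both sides; inactive = the rest.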

How the values were obtained:
[1] = polyglutamine-triggered caspase-3 activation inhibitors, cell-based (AID 1583); details: polyglutamine-induced caspase-3 activation, cell assay; stronger effect = higher value;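 tested at 10 µM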
[2] = suppressors of polyQ aggregation in yeast, 75Q-TubU reporter (AID 1593); details: Yeast 75Q polyglutamine aggregation reporter
[3] = rescue of polyQ-huntingtin neuronal dysfunction in worms, whole organism, C. elegans mechanosensory neurons, N-terminal huntingtin (AID 1599); details: touch response, stronger effect = higher value
[4] = inhibitors of mitochondrial cytochrome c release, biochemical, purified mitochondria (AID 1603); details: stronger effect = lower value;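 note: mouse liver mitochondria challenged with calcium chloride; signal normalized to the plate average as 100%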
[5] = inhibitors of polyQ protein aggregation (AID 1604); details: polyglutamine-induced protein aggregation inhibition assay; stronger effect = higher value; tested at 2.5 µM
[6] = enhancers of glutamate uptake in motor neurons, MN-1 cell line (AID 1612); details: MN-1 motor neuron cells, stronger effect = higher value;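 note: tested at 1 µM final; 0% = mean of DMSO vehicle wells on each plate; positive means more glutamate uptake than control and negative means less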
[7] = suppressors of polyglutamine aggregation in yeast, 75Q-TubH (AID 1616); details: S. cerevisiae 75Q-TubH polyglutamine aggregation suppression; stronger effect = higher value
[8] = hESC survival regulators, cell-based (AID 493140; call rule not given here;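 note: cells exposed to compounds for four days before counting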); details: human embryonic stem cell survival screen; stronger effect = higher value
[9] = test system: Neuropilin-2 / VEGF-C interaction (human); test: inhibitors of NRP2–VEGF-C binding, biochemical, microplate binding format, z-score (AID 743281; call rule not given here); details: microplate NRP2/VEGF-C binding assay; stronger effect = lower value
[10] = modulation of C. elegans fzo-1 (AID 1259413; call rule not given here;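 note: fzo-1 mutant C. elegans worms in liquid wells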); details: C. elegans fzo-1 modulator screen, mean read-out; stronger effect = higher value
[11] = viability rescue of complex I mutant cybrids, primary screen, cell-based, galactose medium, ATP luminescence (AID 1645843;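 active = z-score of at least 1.8 in each of two replicates, scored against plate mean and spread of sample wells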;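 note: positive z means more ATP and so rescue of galactose-driven cybrid death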); details: complex I mutant cybrid cells, 72 h, stronger effect = higher value
F380Y/beta2Delta = test: modulators of BK channel variants, profiling panel, selectivity assay, cell-based, U2OS BacMam, thallium flux, beta subunits (AID 1259406); details: at 30 µM;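 note: initial slope of Thallos dye fluorescence rise after thallium is added; log ratio against the mean of 0.3% DMSO vehicle wells on the same plate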
[12] = target: Calcium-activated potassium channel subunit alpha-1 (Homo sapiens) + Leucine-rich repeat-containing protein 26 (Homo sapiens) (UniProt Q12791+Q2I0M4); test: as above; details: F380Y/Slo1WT/gamma1, at 30 µM
R275C = test: as above; details: at 30 µM
R275C/beta1 = test: as above; details: at 30 µM
R275C/beta2Delta = test: as above; details: at 30 µM
F380Y/beta1 = test: as above; details: at 30 µM
F380Y/beta4 = test: as above; details: at 30 µM
R275C/beta4 = test: as above; details: at 30 µM
R275C/Slo1WT/beta2 = test: as above; details: at 30 µM

Sequence of Calcium-activated potassium channel subunit alpha-1 (Homo sapiens) + Leucine-rich repeat-containing protein 26 (Homo sapiens) (Q2I0M4 whole entry, looked up, one chain of several): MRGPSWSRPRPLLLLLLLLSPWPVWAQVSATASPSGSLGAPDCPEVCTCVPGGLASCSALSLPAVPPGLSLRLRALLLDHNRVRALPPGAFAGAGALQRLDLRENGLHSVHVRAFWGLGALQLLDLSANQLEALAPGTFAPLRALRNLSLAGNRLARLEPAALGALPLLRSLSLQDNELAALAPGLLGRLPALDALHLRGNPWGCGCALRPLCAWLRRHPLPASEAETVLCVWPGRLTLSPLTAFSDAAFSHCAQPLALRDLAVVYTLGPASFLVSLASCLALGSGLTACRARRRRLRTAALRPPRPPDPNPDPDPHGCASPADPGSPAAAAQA

| Structure (SMILES) | inhibition [1] [%] | score [2] | rescue above control [3] | cytochrome c release ratio [4] | inhibition of aggregation [5] [%] | glutamate uptake change [6] [%] | aggregation suppression score [7] | survival [8] | z-score [9] | mean signal [10] | z-score [11] | log fold change Tl+ flux (F380Y/beta2Delta) | log fold change Tl+ flux [12] | log fold change Tl+ flux (R275C) | log fold change Tl+ flux (R275C/beta1) | log fold change Tl+ flux (R275C/beta2Delta) | log fold change Tl+ flux (F380Y/beta1) | log fold change Tl+ flux (F380Y/beta4) | log fold change Tl+ flux (R275C/beta4) | log fold change Tl+ flux (R275C/Slo1WT/beta2) |
| --- | --- | --- | --- | --- | --- | --- | --- | --- | --- | --- | --- | --- | --- | --- | --- | --- | --- | --- | --- | --- |
| CCN(CC)CC(=O)Nc1c(C)cccc1C | -3.43 | 1.56 | -0.5 | 1.13 | 87 | 0.81 | 1.18 | 23.2 (inactive) | 1.47 (inactive) | 257 (inactive) | 0.01 (inactive) and 0.715 (inactive) and 0.48 (inactive) | -0.0588 (inactive) | 0.0193 (inactive) | -0.00245 (inactive) | -0.022 (inactive) | 0.00392 (inactive) |  |  |  |  |
| CCCN1C[C@H](CSC)C[C@@H]2c3cccc4[nH]cc(c34)C[C@H]21 | 21.1 | 1 | -1.5 | 1.44 | 61.1 | -2.13 | 1.46 | 12.4 (inactive) |  |  | 0.12 (inactive) and -0.1 (inactive) | 0.0229 (inactive) | -0.0185 (inactive) | -0.00135 (inactive) | -0.0389 (inactive) | -0.00636 (inactive) |  |  |  |  |
| O=c1n(CCCN2CCN(c3cccc(Cl)c3)CC2)nc2ccccn12 | 17.6 | 1.36 | 8.41 | 1.04 | -2.89 | 4.27 | 1.27 | 27.2 (inactive) | 0.0689 (inactive) | 242 (inactive) | -0.33 (inactive) and 0.63 (inactive) | 0.035 (inactive) | 0.0319 (inactive) | 0.0186 (inactive) | 0.025 (inactive) | 0.0634 (inactive) |  |  |  |  |
| CCOC(=O)N1CCC(=C2c3ccc(Cl)cc3CCc3cccnc32)CC1 | 15.4 | 0.8 | -2.91 | 4.23 | 56.9 | -2.42 | 0.519 |  | 0.735 (inactive) | 253 (inactive) |  |  |  |  |  |  |  |  |  |  |
| OCCN(CCO)c1nc(N2CCCCC2)c2nc(N(CCO)CCO)nc(N3CCCCC3)c2n1 | -102 | 1.27 | 18.2 | 1.1 | 79.2 | 32 | 1.33 | 34.4 (inactive) |  | 298 (inactive) |  |  |  |  |  |  |  |  |  |  |
| C#C[C@]1(O)CC[C@H]2[C@@H]3CCC4=Cc5oncc5C[C@]4(C)[C@H]3CC[C@@]21C |  |  |  |  |  |  |  | 10.4 (inactive) |  |  | -1.4 (inactive) and -1.46 (inactive) | -0.066 (inactive) | 0.00932 (inactive) | 0.0195 (inactive) | 0.048 (inactive) | -0.00872 (inactive) | 0.032 (inactive) | -0.0261 (inactive) | 0.0847 (inactive) | -0.016 (inactive) |
| CC1(C)O[C@@H]2C[C@H]3[C@@H]4CCC5=CC(=O)C=C[C@]5(C)[C@@]4(F)[C@@H](O)C[C@]3(C)[C@]2(C(=O)CO)O1 |  |  |  |  |  |  |  |  |  |  | 0.21 (inactive) | -0.014 (inactive) | 0.106 (active) | -0.0106 (inactive) | 0.0867 (inactive) | 0.0611 (inactive) | 0.0642 (inactive) | 0.0499 (inactive) | -0.0125 (inactive) | -0.102 (inactive) |
| CN(C)CCOC(c1ccccc1)c1ccccc1 | 15.6 | 1.18 | -3.14 | 1.11 | 85.2 | 8.03 | 1.07 | 14 (inactive) | -0.533 (inactive) | 216 (inactive) | -0.255 (inactive) and 0.81 (inactive) and 0.09 (inactive) | 0.0216 (inactive) | -0.0145 (inactive) | 0.00435 (inactive) | 0.00179 (inactive) | 0.0139 (inactive) |  |  |  |  |
| Fc1ccc([C@@H]2CCNC[C@H]2COc2ccc3c(c2)OCO3)cc1 |  |  |  |  |  |  |  |  | 0.222 (inactive) | 159 (inactive) | -1.38 (inactive) and -0.63 (inactive) and -1.71 (inactive) |  |  |  |  |  |  |  |  |  |
| CCC(=O)O[C@]1(C(=O)CCl)[C@@H](C)C[C@H]2[C@@H]3CCC4=CC(=O)C=C[C@]4(C)[C@@]3(F)[C@@H](O)C[C@@]21C |  |  |  |  |  |  |  |  |  |  | -1.34 (inactive) and 0.04 (inactive) | 0.293 (active) | 0.157 (active) | -0.00176 (inactive) | 0.13 (active) | 0.172 (active) | 0.254 (active) | 0.236 (active) | 0.386 (active) | 0.0324 (inactive) |
| C[C@]12C=CC(=O)C=C1CC[C@@H]1[C@@H]2[C@@H](O)C[C@@]2(C)[C@H]1CC[C@]2(O)C(=O)CO |  |  |  |  |  |  |  | 15.8 (inactive) |  |  | -0.29 (inactive) and 0.46 (inactive) | 0.0411 (inactive) | -0.0308 (inactive) | 0.0128 (inactive) | 0.0311 (inactive) | 0.0197 (inactive) | 0.00512 (inactive) | 0.023 (inactive) | -0.0125 (inactive) | -0.0471 (inactive) |
